Rows were chosen to be rich in hits. Some 3.6% of all compounds tested hit in one or more screens of this group.
PLK1 PBD inh – qHTS for Inhibitors of PLK1-PDB (polo-like kinase 1 - polo-box domain): Primary Screen | Plk1 PBD binding of FITC phosphopeptide, fluorescence polarization | Potency, µM, without a hit: max response, negative = inhibition, most hits filed as inhibitors | actives 2.8% (n = 360,000) | Serine/threonine-protein kinase PLK1 (Homo sapiens), P53350 | AID 720504, 2013; note: potency is the fitted concentration of half-maximal effect; series mostly up to about 57 µM; % is set by controls: 0 for no effect and ±100 for the full control effect; nearly all actives have a fitted effect of over 65% in size
Rango dissoc inh – qHTS Assay for Inhibitors of RanGTP induced Rango (Ran-regulated importin-beta cargo) - Importin beta complex dissociation; Potency, µM (top dose mostly 46.1 µM), for inactives: at the top dose activity change, negative = inhibition; AID 540253, 2011; Snurportin-1 (Homo sapiens) + GTP-binding nuclear protein Ran (Homo sapiens) + Importin …; Biochemical FRET Rango-importin beta, RanGTP-induced dissociation; actives 0.071% (n = 340,000); calls by dose curve; note: potency is the fitted concentration of half-maximal effect; % of control where 0% means no effect; nearly all actives have a fitted effect of over 45% in size
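Two FRET readings bracket the reaction: one 5 min after compound meets Rango–importin beta, another 45 min after RanGTP-RCC1 (0.6 uM Ran, 0.2 uM RCC1, 2 mM GTP) is added. Only the second defines inhibition.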
Rango-impB inh – qHTS Assay for Inhibitors of Rango (Ran-regulated importin-beta cargo) - Importin beta complex formation | Rango CFP/YFP FRET sensor + importin beta, 45 min | AID 540263, 2011 | Potency, µM (titrated, usually from 92.2 µM), for inactives: at the highest dose inhibition of complex formation | actives 0.031% (n = 340,000); calls by dose curve;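 note: potency is the fitted concentration of half-maximal effect; 0% = DMSO wells and 100% = buffer wells lacking importin beta; nearly all actives have a fitted effect of over 15% in size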
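FRET biosensor Rango (snurportin 1 IBB between N-terminal EYFP and C-terminal Cerulean), 50 nM in PBS/1 mM DTT/0.02% Tween-20/0.1% BSA, preincubated 5 min RT with compound; 0.125 microM importin beta added, 45 min RT, CFP/YFP FRET ratio read.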
KAT2A inh – qHTS Assay for Inhibitors of GCN5L2; Histone acetyltransferase KAT2A (Homo sapiens), Q92830; GCN5L2 HAT assay, ThioGlo1 CoA-SH fluorescence; Potency, µM (titrated, usually from 58.9 µM), without a hit: top-dose activity change, negative = inhibition, actives largely listed as inhibitors; actives 0.21% (n = 390,000); AID 504327, 2011; note: potency is the fitted concentration of half-maximal effect; % is set by controls: 0 for no effect and ±100 for the full control effect
Target sequence (Q92830 whole entry, looked up): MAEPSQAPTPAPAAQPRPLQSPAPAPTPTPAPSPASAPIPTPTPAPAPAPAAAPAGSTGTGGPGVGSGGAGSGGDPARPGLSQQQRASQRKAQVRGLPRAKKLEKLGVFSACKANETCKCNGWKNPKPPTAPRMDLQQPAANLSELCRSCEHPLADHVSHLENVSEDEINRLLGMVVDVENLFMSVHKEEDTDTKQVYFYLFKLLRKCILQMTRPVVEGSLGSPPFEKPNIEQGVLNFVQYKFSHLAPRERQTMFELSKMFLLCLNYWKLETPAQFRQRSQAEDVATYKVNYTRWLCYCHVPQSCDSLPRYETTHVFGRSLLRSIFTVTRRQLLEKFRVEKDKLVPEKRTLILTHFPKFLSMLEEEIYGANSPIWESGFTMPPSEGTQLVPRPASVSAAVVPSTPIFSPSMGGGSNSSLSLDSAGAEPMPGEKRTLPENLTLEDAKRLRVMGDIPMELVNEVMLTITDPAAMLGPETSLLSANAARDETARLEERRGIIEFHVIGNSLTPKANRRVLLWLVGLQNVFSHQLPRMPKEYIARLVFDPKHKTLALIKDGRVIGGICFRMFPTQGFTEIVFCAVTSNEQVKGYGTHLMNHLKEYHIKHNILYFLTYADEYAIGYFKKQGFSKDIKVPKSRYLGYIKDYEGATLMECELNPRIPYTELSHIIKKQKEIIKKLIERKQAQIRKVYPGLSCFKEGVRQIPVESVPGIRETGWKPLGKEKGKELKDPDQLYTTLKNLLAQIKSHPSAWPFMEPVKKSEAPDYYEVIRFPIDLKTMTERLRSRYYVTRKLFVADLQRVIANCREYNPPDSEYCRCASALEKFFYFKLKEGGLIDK
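Titration-based screen in which CoA formation is detected via maleimide probe ThioGlo1 (50uM) turning fluorescent on thiol reaction; substrates H3(1-25) 75uM and acetyl-CoA 70uM, GCN5L2 20nM, 20 min incubation at room temperature.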
PI5P4Ka inh – qHTS for Inhibitors of phosphatidylinositol 5-phosphate 4-kinase (PI5P4K); Phosphatidylinositol 5-phosphate 4-kinase type-2 alpha (Homo sapiens), P48426; PI5P4Kalpha enzyme, ADP-Glo luminescence, 60 min; active compounds read low; max response, %; actives 1.2% (n = 330,000); active = max response of -50% or lower; inconclusive = between -30% and -50%; inactive = -30% or higher; note: value at the top dose of about 77 µM; % is set by controls: 0 for no effect and ±100 for the full control effect
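qHTS, 1536-well: enzyme/substrate mix, compound by pin tool, 5 microM ATP final; RT 60 min; ADP-Glo reagents 1 (45 min) then 2 (30 min); luminescence.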
VDR inhibitor – Inhibitors of the vitamin D receptor (VDR): qHTS. Vitamin D3 receptor (Homo sapiens), P11473. Potency, µM, for the others: max response, negative = inhibition, hits mostly inhibitors. VDR-SRC2-3 peptide fluorescence polarization, 2 h. actives 0.93% (n = 400,000); note: potency is the fitted concentration of half-maximal effect; % is set by controls: 0 for no effect and ±100 for the full control effect
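Signal is fluorescence polarization, reporting how far test compounds block the interaction of VDR with the SRC2-3 coregulator peptide after a 2 h room-temperature incubation.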
* marks the source's active call; other numbers are inactive results; ? = inconclusive; . = no result shown. Unless noted, calls come from the whole dose curve; as a rule, active = well fitted curve in the direction sought with a large enough effect; inconclusive = small, poorly fitted or top-dose-only effect, or another doubt; inactive = no such curve, though single readings can be large; an effect the other way counts as inactive or inconclusive.

SMILES	PLK1 PBD inh	Rango dissoc inh	Rango-impB inh	KAT2A inh	PI5P4Ka inh	VDR inhibitor
CCN1CCN(C(=S)c2ccc(O)cc2)CC1	4.7µM*	1%	2%	14%	?	79µM*
COc1cccc(OC)c1NC(=O)Cn1nc(C)c2ccccc2c1=O	30µM*	0%	-2%	-2%	-9	-23%
COc1ccccc1CNC(=O)CN1C(=O)COc2ccc(S(=O)(=O)N3CCC(C)CC3)cc21	.	.	.	1%	.	7%
CCOc1ccc(NC(=O)CCC(=O)c2ccc(Br)cc2)cc1	21µM*	-14%	4%	-17%	7	-30%
Cc1nn(-c2ccccc2)c2c1C(c1ccco1)C(C#N)=C(N)O2 (stereo not drawn)	27µM*	3%	-2%	-8%	2	-23%
Cc1cccc(C)c1NC(=O)CN1C(=O)S/C(=C\c2cccn2-c2cccc(C(=O)O)c2)C1=O	42µM*	?	?	-12%	-69*	-16%
CCOCCCNC(=O)c1ccc2c(c1)ncn2-c1ccccc1OC	-18%	0%	0%	-10%	3	17%
COc1ccc(NS(=O)(=O)c2cc(NC(=O)c3ccc(Cl)cc3)ccc2N2CCOCC2)cc1	18%	5%	3%	-9%	0	6%
O=C(CSc1oc(-c2ccc(F)cc2)nc1S(=O)(=O)c1ccc(Cl)cc1)c1ccccc1	.	.	.	-5%	.	14%
CC(C)NC(=O)COc1coc(CN2CCN(Cc3ccccc3)CC2)cc1=O	-10%	8%	-4%	-9%	-1	-17%
COc1ccc(OC)c(CCNC(=O)CCc2cn(Cc3cc(C)ccc3C)c3ccccc23)c1	.	.	.	-10%	.	10%
Cc1ccc(OCC(=O)OC2=C(C(=O)c3ccccc3)N(C)S(=O)(=O)c3ccccc32)cc1	.	.	.	3%	.	-18%
COc1ccccc1CNS(=O)(=O)c1ccc2c(c1)NC(=O)C(C)C(=O)N2 (stereo not drawn)	.	.	.	-2%	.	-9%
O=C(Nc1ccc2c(c1)CCC2)c1cnn2c1NC(c1ccco1)CC2C(F)(F)F (stereo not drawn)	27µM*	-8%	-1%	-22%	2	-18%
COc1ccc(NC(=O)CC2Oc3ccc(C)cc3NC2=O)cc1Cl (stereo not drawn)	.	.	.	-5%	.	-16%
C[C@H](NC(N)=O)C(=O)Nc1ccc(N2CCOCC2)c(S(=O)(=O)Nc2ccc(Cl)cc2)c1	2.7µM*	1%	3%	-22%	?	?
Cc1ccc(CNC(=O)CCNS(=O)(=O)c2ccc(C)cc2)cc1	0%	9%	0%	-1%	4	-9%
N#C/C(=C/c1ccc(O)c([N+](=O)[O-])c1)C(=O)Nc1ccccc1	-12%	3%	-1%	-14%	-61*	-30%
Cc1ccccc1CN1C(=O)c2ccccc2S(=O)c2ccc(C(=O)NCc3ccccc3)cc21 (stereo not drawn)	.	.	.	-1%	.	5%
CN(C)c1ccc(NC(=O)N2CCOCC2)cc1	-6%	-5%	2%	-1%	-12	14µM*
O=C1C(=Cc2cccc(Cl)c2)CCc2ccccc21	0%	.	.	.	20	.
Cc1ccc(S(=O)(=O)c2nc(S(C)(=O)=O)sc2N(C)Cc2ccccc2)cc1	.	.	.	-14%	.	12%
Cc1ccc(S(=O)(=O)CCC(=O)c2ccc(F)cc2)cc1	11µM*	3%	0%	0%	3	?
O=C(CCc1ccc(S(=O)(=O)N2CCOCC2)cc1)N/N=C/c1ccc(O)c(O)c1O	11µM*	-8%	-3%	-19%	?	-1%
COC(=O)c1ccc(NC(=O)C(=O)NCC2CCCO2)cc1 (stereo not drawn)	30µM*	-15%	2%	-7%	-18	-30%
SMILES	PLK1 PBD inh	Rango dissoc inh	Rango-impB inh	KAT2A inh	PI5P4Ka inh	VDR inhibitor
O=C(COc1cccc(F)c1)NNC(=O)c1cccc(-n2cccc2)c1	-11%	16%	-4%	?	-63*	-11%
CN(C)c1ccc(CN(Cc2ccco2)C(=O)c2ccco2)cc1	24µM*	-10%	7%	-4%	3	-18%
CN(Cc1ccco1)c1ncnc2ccc(-c3ccccc3C(F)(F)F)cc12	.	.	.	-20%	.	32µM*
Cc1cc(/C=C2\SC(=S)NC2=O)c(C)n1C	-9%	?	?	-3%	.	-5%
O=C1/C(=C\c2ccc(Cl)c(Cl)c2)CN(C(=O)CCN2CCOCC2)C/C1=C/c1ccc(Cl)c(Cl)c1	-25%	1%	0%	.	8	3.2µM*
CC(O)C(O)[C@H]1CNc2nc(N)[nH]c(=O)c2N1 (stereo partly drawn)	.	.	.	?	.	-12%
COc1ccccc1C(=O)n1nc(-c2ccco2)nc1SC	11µM*	6%	-6%	-2%	-4	-9%
CCOC(=O)C1=C(C)N=c2sc(=Cc3ccc(OCC(=O)O)cc3)c(=O)n2C1c1ccc(Cl)cc1 (stereo not drawn)	-14%	.	.	.	?	.
COc1cccc(CNS(=O)(=O)c2ccc3c(c2)C(C(C)C)C(=O)N3)c1 (stereo not drawn)	.	.	.	20%	.	2%
Cc1cccc(C(=O)NCc2cn3cccc(C)c3n2)c1	.	.	.	-6%	.	10%
CN(c1nnc(NC(=O)Nc2ccccc2C(F)(F)F)s1)C1CCCCC1	.	.	.	-6%	.	5%
COc1cc(/C=C2/C(=O)NN(c3ccccc3)C2=O)cc(Br)c1O	-8%	2%	-1%	-3%	-55*	?
CNc1cc(F)nc(F)n1	9.5µM*	?	?	-1%	-19	-29%
O=C(CNS(=O)(=O)c1ccccc1)NCC(=O)OCc1ccc(Br)cc1	12µM*	-4%	-1%	-1%	-29	?
O=C(CCn1c2c(c3ccccc31)CCCC2)NNC(=O)c1ccc(Cl)c([N+](=O)[O-])c1	30µM*	0%	-3%	-5%	4	?
COc1ccc(-c2cnc3nc(/N=C/N(C)C)nn3c2/N=C/N(C)C)cc1	24µM*	0%	-1%	-8%	-10	-26%
